The results in this text go back to the OligoGym collection.
Also: reference of the scale not given here.

For the first test, the target named is ATP6V0A4. As to the kind of experiment: pooled miR-30 sensor sort-seq; sequence = guide strand. To be noted: shRNA.
Sequence TCTTTGAACTGAACCAATCCGA showed a sensor-assay potency score (higher = more potent) of 0.235.
Same read-out and setting: next, TTTTTCTAGAACAGTCTCCAGG: -0.591.
The sequence ATCTTCTTGATTTTCTGCCTGA returned a sensor-assay potency score (higher = more potent) of -0.439.
The sequence TTCTAGAACAGTCTCCAGGGTA showed a sensor-assay potency score (higher = more potent) of -0.117.
The sequence TTGTGACAAACACATCTCCTCG returned a sensor-assay potency score (higher = more potent) of -1.11.
On the same count and under the same terms, in the case of ATAGGCATCAACAATATTCTGG it was -0.65; in that of TAGTTAAACAGAAACATGTTGA, -0.563; in that of TTCTGCACCTTGATGAGCCAGG, -0.64.
On the same count and under the same terms, next, TTCCTGTAACTCTCCTTCCAGT: -0.817; TTGTTCTGGAACTCAACCCAGT: -0.422.

The target of the next test is ATP7B. The description is as above. To be noted: shRNA.
Sequence TTTCATCTCGTGGTCTGTCATA had a sensor-assay potency score (higher = more potent) of -1.47.
On the same count and under the same terms, in the case of TTCAGGAGCAGAGACCACTTGT it was -0.382.
On the same count and under the same terms, in the case of TTGACATCTGAGCCTCTTCCAC it was -1.39; in that of AACATCACAGTCTTTATCTTGT, -0.258; in that of AAACATCACAGTCTTTATCTTG, -0.586.
Regarding TGTCTGTCCTTTCATCTCGTGG, the sensor-assay potency score (higher = more potent) is -1.22.
On the same count and under the same terms, in the case of TAGCTCTGGCTGTCTTCCGGTT it was -1.3.
On the same count and under the same terms, next, TTTGTTGATGCCAACCTGGGTG: -0.00244; TAGCACTTGAGCTGCAGGGATG: -1.64.
Same read-out and setting: in the case of TTCCTCTTTACAGTATTTGGTG it was -0.123.
TTATCTTGTGCGCCATCTCCAG showed a sensor-assay potency score (higher = more potent) of -0.947.
Sequence TGACTGGACATATCCAGGGAGC gave a sensor-assay potency score (higher = more potent) of -1.47.
Still for that read-out and setting: in the case of TATCTTGTGCGCCATCTCCAGG it was -1.02; in that of TTGTCAAACATCACAGTCTTTA, -0.992.
The same measure, in the same setting: in the case of TTTTTGGTCCTGATGAAACTGT it was -0.518.
TGTCCTGCTCAGCTTGTGGTGA returned a sensor-assay potency score (higher = more potent) of -0.618.
Sequence TCATCGTCTGCTGCAGCGCTGT yielded a sensor-assay potency score (higher = more potent) of -1.45.
Still for that read-out and setting: in the case of TATAGCACTTGAGCTGCAGGGA it was -0.435; in that of ATAGCGTCACTGACATCGCTAG, -0.788; in that of TTGGGGTTCTTTGACATCTGAG, -0.597.
